This is a sample that favours compounds with a hit; in the whole collection about 2% have one here.
EP2 modulator: EP2 receptor (human) modulation | 260,000 tested, 0.83% active | EP2-expressing cells, cAMP HTRF FRET, PGE2 co-stimulation | induction, % at 25 µM | P43116;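 active means compounds whose cAMP rise, as percent of the full-agonist control response, exceeds 60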;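 further: rat C6 glioma line stably carrying human EP2 under a CMV promoter; the protocol text gives 20 µM as final concentration; 100% = response of wells given 1 µM PGE2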
EP2 antag: blocks the human prostaglandin E2 receptor EP2; P43116; C6 glioma cells expressing human EP2, cAMP TR-FRET; cells stimulated with saturating PGE2; inhibition, % at 25 µM; 260,000 tested, 0.52% active;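 active means percent inhibition above 40 after rounding to a whole number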;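 further: rat C6 glioma host cells with rolipram phosphodiesterase inhibitor present; the protocol text gives 20 µM as final concentration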
CHT block: inhibitors of human choline transporter CHT; Q9GZV3; 310,000 tested, 0.86% active; B-score at 10 µM; CHT-expressing cells, membrane potential dye, choline response; hits give low values; AID 488975;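 active means B-score over 3 SD under the library average, and starting fluorescence ratio not unusually high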;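 further: choline stimulus applied at its EC90 after an EC20 pre-addition; B-score computed on integrated fluorescence ratio after choline addition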
Target sequence (Q9GZV3 whole entry, looked up): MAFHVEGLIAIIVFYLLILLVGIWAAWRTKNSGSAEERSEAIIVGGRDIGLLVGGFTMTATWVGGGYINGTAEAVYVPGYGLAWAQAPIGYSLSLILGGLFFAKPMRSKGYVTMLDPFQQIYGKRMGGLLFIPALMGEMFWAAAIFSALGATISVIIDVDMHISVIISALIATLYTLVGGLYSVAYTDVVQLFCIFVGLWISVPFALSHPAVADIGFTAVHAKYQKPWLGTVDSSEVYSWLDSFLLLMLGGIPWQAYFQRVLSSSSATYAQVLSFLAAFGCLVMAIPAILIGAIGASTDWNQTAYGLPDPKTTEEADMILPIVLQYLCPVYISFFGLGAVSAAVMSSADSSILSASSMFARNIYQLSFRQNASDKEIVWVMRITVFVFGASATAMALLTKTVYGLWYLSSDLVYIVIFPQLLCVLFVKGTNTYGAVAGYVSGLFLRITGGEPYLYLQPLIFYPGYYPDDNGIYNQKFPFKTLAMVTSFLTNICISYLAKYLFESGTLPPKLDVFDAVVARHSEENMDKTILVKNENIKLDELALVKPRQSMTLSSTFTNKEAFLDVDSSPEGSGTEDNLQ
CHT PAM: allosterically activates the human high affinity choline transporter; 310,000 tested, 0.49% active; Q9GZV3; B-score at 10 µM; CHT-expressing cells, membrane potential dye, choline EC20; hits give high values; LV-AA mutant CHT in HEK293 cells;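 active means initial fluorescence not abnormally high and integrated response B-score, plate-corrected, over 3 SD above library mean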
Active calls of the source: *.

`CCN(CC)CCNC(=O)c1cc([N+](=O)[O-])c(N(C)C)cc1OC` gave EP2 modulator 19, EP2 antag 0, CHT block inactive and CHT PAM inactive.
CC1CCN(C(=O)CSc2ncnc3scc(-c4ccccc4)c23)CC1 was read as EP2 modulator -81 and EP2 antag 30.
`Oc1ccc(NC(=S)N=Nc2c(O)[nH]c3ccc(Br)cc23)cc1` gave EP2 modulator -117 and EP2 antag 46*.
`CCOc1ccc(/C=c2\sc3nc(-c4ccco4)nn3c2=O)cc1OCC` gave EP2 modulator 75*, EP2 antag 8, CHT block inactive and CHT PAM inactive.
`CCC1CCCCN1C(=O)c1ccc(C(C)(C)C)cc1` (stereo unspecified) gave EP2 modulator 24 and EP2 antag 6.
Cc1cccn2c(=O)c3cc(C(=O)NC4CCCCCC4)sc3nc12 was read as CHT block inactive and CHT PAM inactive.
For O=S(=O)(c1ccc(F)cc1)N1CCN=C1SCc1cccnc1 the results were EP2 modulator 11, EP2 antag 5, CHT block inactive and CHT PAM inactive.
`Cc1ccccc1C(NC(=O)Cn1ccnc1-c1ccccc1)c1ccncc1` (stereo unspecified) gave EP2 modulator -10 and EP2 antag 0.
CC1CCN(c2nc3c(c(=O)n(C)c(=O)n3C)n2CCSc2nc3ccccc3s2)CC1 was read as EP2 modulator 61*, EP2 antag 9, CHT block inactive and CHT PAM inactive.
CCc1ccc2nc(SCC(=O)N3c4ccccc4CC3C)c(C#N)cc2c1 (stereo unspecified) was read as EP2 modulator 64* and EP2 antag 9.
Cc1nnc(SCC(=O)Nc2sc3c(c2C(=O)c2ccccc2)CCCC3)s1 was read as EP2 modulator 28, EP2 antag 6, CHT block inactive and CHT PAM 8.1*.
For Cc1nonc1NC(=O)CSc1cn[nH]n1 the results were CHT block inactive and CHT PAM inactive.
For O=C(Nc1nc2ccccc2o1)Nc1ccccc1Cl the results were EP2 modulator -43 and EP2 antag 41*.
Screening CCN1C/C(=C/c2cccc([N+](=O)[O-])c2)C(=O)/C(=C/c2cccc([N+](=O)[O-])c2)C1 returned EP2 modulator -56, EP2 antag 46*, CHT block inactive and CHT PAM inactive.
Screening Nc1ncnc2nc[nH]c12.Nc1ncnc2nc[nH]c12.[Cl][Pt]([Cl])([Cl])[Cl] returned EP2 modulator 19 and EP2 antag 47*.
Screening COc1ccc(OC)c(NC(=O)CSc2nc(C(C)C)nc3sc4c(c23)CCCC4)c1 returned EP2 modulator 53 and EP2 antag 5.
`COC(=O)CSc1nc2sc3c(c2c(=O)n1C1CCCCC1)CCN(C)C3` gave EP2 modulator 7, CHT block inactive and CHT PAM 8.8*.
For O=C(CN1CCC(O)(c2ccccn2)CC1)NCc1ccc(F)cc1 the results were EP2 modulator -38 and EP2 antag 5.
`CC(=O)[C@]1(O)CC[C@@H]2[C@H]3C[C@@H](C)C4=CC(=O)CC[C@@]4(C)[C@@H]3[C@@H](O)C[C@]21C` gave EP2 modulator 4 and EP2 antag 50*.
Cc1cc(C)c2nc(NC(=O)c3ccc(N)cc3)sc2c1 was read as EP2 modulator -49 and EP2 antag 22.
Screening COc1ccc(OC)c(-c2cc(C(=O)O)c3cc4ccccc4cc3n2)c1 returned EP2 modulator 6 and EP2 antag 55*.
`O=C1C2=C(Nc3cc([N+](=O)[O-])ccc3N2)O[C@@H]1c1c[nH]c2ccc(COc3ccccc3)cc12` gave EP2 modulator 9 and EP2 antag 60*.
CCn1c(N2CCC(C(=O)NCc3ccccc3F)CC2)nc2ccccc21 was read as EP2 modulator -43.
COC(=O)Cn1cc(C(=O)c2ccccc2)c2ccccc21 was read as EP2 modulator -30 and EP2 antag 10.
O=[N+]([O-])c1ccc(NC(=S)NCCc2ccccc2)cc1 was read as EP2 modulator -76, EP2 antag 19, CHT block inactive and CHT PAM inactive.
`CC(=O)[C@@]1(O)CC[C@H]2[C@@H]3CCC4=CC(=O)CC[C@]4(C)[C@H]3[C@@H](O)C[C@@]21C` gave EP2 modulator -3, EP2 antag 10, CHT block -6.6* and CHT PAM inactive.
`O=c1[nH]c2ccc(S(=O)(=O)NCc3ccccc3CN3CCCCC3)cc2[nH]1` gave EP2 modulator -26 and EP2 antag 5.
Screening Cc1cccc(C)c1NC(=S)N(Cc1ccccc1)Cc1cccs1 returned EP2 modulator 63*, EP2 antag 9, CHT block inactive and CHT PAM inactive.
O=C1NC(=S)SC1=C1CCCCCC1 was read as EP2 modulator 1, EP2 antag 19, CHT block -6* and CHT PAM inactive.
COC(=O)c1cc2occc2n1Cc1c(F)cccc1Cl was read as EP2 modulator 64* and EP2 antag 15.
For Cc1cccc(Cn2c(N3CCN(CCO)CC3)nc3c2c(=O)[nH]c(=O)n3C)c1 the results were CHT block inactive and CHT PAM inactive.
`Cc1cc(C)nc(SCc2cccc(C(=O)O)c2)n1` gave EP2 modulator 14, EP2 antag 7, CHT block inactive and CHT PAM inactive.
O=C1CC(N2CCN(c3ccc(O)cc3)CC2)C(=O)N1Cc1cccs1 (stereo unspecified) was read as EP2 modulator 5, EP2 antag 18, CHT block inactive and CHT PAM inactive.
Screening O=c1oc2c3c4c(cc2s1)CCCN4CCC3 returned EP2 modulator 73*, EP2 antag 3, CHT block inactive and CHT PAM inactive.
`Cn1ccnc1C1(O)CC2CCC(C1)N2C(=O)Nc1ccccc1F` (stereo unspecified) gave EP2 modulator -54.
For COC(=O)[C@H](Cc1ccccc1)NC(=O)O[C@H]1C(=O)c2ccc(OC)cc2O[C@@H]1c1ccc2c(c1)OCO2 the results were EP2 modulator 0, EP2 antag 51*, CHT block inactive and CHT PAM inactive.
Cc1c(Cl)c(S(N)(=O)=O)cc(S(N)(=O)=O)c1NC(=O)c1ccc(Cl)cc1 was read as EP2 modulator 36 and EP2 antag 45*.
Screening Cc1ccc(-n2cc(CN3CCNC(=O)CC3)c(-c3cccc(C)c3)n2)cc1 returned EP2 modulator -11, EP2 antag 9, CHT block inactive and CHT PAM inactive.
Screening O=C(Cc1ccccc1)Nc1cccc(N2C(=O)C=CC2=O)c1 returned EP2 modulator -69, EP2 antag 133*, CHT block inactive and CHT PAM inactive.

Assay outcomes deposited in PubChem by several laboratories.
